# Source: PubChem BioAssay (National Center for Advancing Translational Sciences (NCATS))
# A selection: hits, their analogues and other compounds. The true share with any hit is near 4.7%.
# D1 potentiator: potentiators of human D1 dopamine receptor; P21728; HEK293 TREx D1 cells, calcium flux, dopamine EC20 potentiation; potentiation, % at 10 µM; 0.036% of 360,000 active; in the data active means potentiation above about 30%; further: 0% is about no effect
# TRHR enhancer: allosterically enhances the human TRH receptor | P34981 | TRHR cells, fluo-8 calcium fluorescence, EC20 TRH enhancement | enhancement, % at 2 µM | 0.66% of 360,000 active | AID 493056; in the data active means enhancement above about 30%; further: 0% is about no effect
# Target sequence (P34981 whole entry, looked up): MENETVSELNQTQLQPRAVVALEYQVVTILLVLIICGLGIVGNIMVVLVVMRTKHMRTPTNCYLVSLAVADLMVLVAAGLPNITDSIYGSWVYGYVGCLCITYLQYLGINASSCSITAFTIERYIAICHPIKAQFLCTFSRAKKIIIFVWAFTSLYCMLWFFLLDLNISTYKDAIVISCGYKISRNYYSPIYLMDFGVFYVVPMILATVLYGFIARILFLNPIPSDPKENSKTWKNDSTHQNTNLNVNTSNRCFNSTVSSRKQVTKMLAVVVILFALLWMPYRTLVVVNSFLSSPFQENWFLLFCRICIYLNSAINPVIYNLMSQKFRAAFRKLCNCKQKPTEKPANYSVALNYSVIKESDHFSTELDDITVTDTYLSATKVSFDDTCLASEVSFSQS
#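 Enhancer read-out: after compound pinning and an initial kinetic agonist-mode read, an EC20 of TRH (10 nM final) was injected and fluo-8 calcium signal (Ex 480/Em 530) followed at 1 s/cycle for 100 cycles in TRHR-expressing cells.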
# D1 agonist: human D1 receptor agonism | P21728 | HEK293 T-REx D1 cells, calcium flux, agonist mode | activation, % at 2 µM | 1% of 360,000 active; further: 0% is about no effect
#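 Tetracycline-induced HEK293 TREx D1 cells, force-coupled to calcium signalling, were dye-loaded with a no-wash calcium kit. Compound was pin-added after a 10 s baseline. Fluorescence was read kinetically at 1 cycle/s for 180 s, with calcium rises flagged as agonism.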
# TRHR agonist: TRH receptor (human) agonism | 0.18% of 360,000 active | activation, % at 2 µM | TRHR cells, calcium flux fluo-8, FDSS agonist mode | AID 493084; further: 0% is about no effect
#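 In this calcium-flux screen, cells bearing human TRHR are dye-loaded with fluo-8, baselined for 10 cycles, then exposed to library compounds; positive kinetic calcium responses during the agonist phase mark hits, with TRH as control.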
# D1 antagonist: antagonists of human D1 dopamine receptor; HEK293 TREx D1 cells, calcium flux, dopamine EC80; stronger effect = lower value; 3.2% of 360,000 active; activity change, negative = inhibition, % at 10 µM; P21728; in the data active means activity change below about -30%; further: on the % scale 0 is the no-effect control and ±100 the full control effect
#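 Kinetic fluorescence of a calcium dye serves as the read-out. D1-expressing Hek293 Trex cells, induced overnight at 30 C, are exposed to compound for 180 s before an EC80 dopamine addition, then read 180 s further.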
# Starred values were filed as active, the others as inactive; . = no result given. Unless noted, no stated cut-off is given here; in the data, active means activation above about 30%; inactive means the rest.
SMILES,D1 potentiator,TRHR enhancer,D1 agonist,TRHR agonist,D1 antagonist
CNCCC=C1c2ccccc2CCc2ccccc21,-5.3,-3.7,21.0,0.9,-78.8*
CSc1sc2ccccc2[n+]1CCCS(=O)(=O)[O-],-0.6,7.7,1.3,0.0,-4.4
Cc1onc(-c2c(F)cccc2Cl)c1C(=O)Nc1c(C)n(C)n(-c2ccccc2)c1=O,0.1,7.1,5.3,-0.5,13.8
CCS(=O)(=O)N1CCN=C1SC(C)c1ccccc1 (stereo not drawn),-2.0,2.6,4.0,0.4,-9.8
O=C(CSc1nc2[nH]ncc2c(=O)[nH]1)Nc1cccc([N+](=O)[O-])c1,-2.4,5.7,3.7,0.4,0.2
CCOc1ccc(Nc2sc(C(=O)c3ccc4c(c3)OCO4)c(N)c2S(=O)(=O)c2ccc(C)cc2)cc1,-1.4,3.1,37.4*,2.2,-16.7
CC(C)C(NC(=O)c1ccc(F)cc1)C(=O)N1CCOCC1 (stereo not drawn),2.6,-1.6,4.6,0.6,-5.9
COc1cccc2cc(C(=O)N(C)C3CCN(C)CC3)c(=O)oc12,-10.0,5.3,1.0,0.5,-39.4*
CCOc1ccccc1NC(=O)C(Cc1ccccc1)NS(=O)(=O)c1ccc2c(c1)oc(=O)n2C (stereo not drawn),0.0,-5.5,-0.2,-0.4,3.6
CC(=O)Nc1ccc(C(=O)NC2CCSc3ccccc32)cc1 (stereo not drawn),-8.2,-1.0,0.6,0.1,-15.9
CCN(Cc1ccccc1)C(=O)c1cccc(S(=O)(=O)N2CCN(c3ccc(F)cc3)CC2)c1,-3.5,11.2,5.3,-0.3,-63.3*
O=C(Cn1c(-c2cccs2)cc2cc(F)ccc21)NCCCN1CCN(c2ccc(F)cc2)CC1,-0.1,8.3,-1.7,0.5,-35.4*
COC(=O)/C=C(\C)NC(=O)c1cccs1,7.6,2.4,2.0,-0.1,0.2
O=C(c1ccco1)N1CCN(S(=O)(=O)c2ccccc2)CC1,-5.5,7.8,4.4,-0.1,6.8
COc1ccc(NC(=O)C(CC(=O)O)Cc2ccc(Cl)cc2)cc1 (stereo not drawn),0.5,-11.3,0.0,-0.1,3.7
O=C(NCCOc1ccccc1)c1cc(C(=O)NCCOc2ccccc2)cc([N+](=O)[O-])c1,-7.0,-2.5,8.6,-0.1,-39.8*
O=C(Nc1ccc(-c2csc(Nc3ccccc3)n2)cc1)c1cccc(C(F)(F)F)c1,-5.3,1.4,3.0,-0.5,-47.3*
COc1cc(OC)c(NC(=O)c2cn(C)c(=O)c3cc(OC)c(OC)cc23)cc1Cl,0.6,-15.1,-0.6,0.0,8.3
Cn1ccsc1=NC(=O)c1ccccc1OC(F)F,-8.3,-6.7,0.0,2.9,-36.1*
Cc1ccc2nc(N3CCN(c4ccccc4)CC3)c3nnnn3c2c1,-2.9,0.5,-0.1,-0.1,-29.5
CCCCCn1c(=N)c(S(=O)(=O)c2ccccc2)cc2c(=O)n3ccccc3nc21,-0.1,-4.3,1.2,-0.7,-61.6*
O=S(=O)(NCCS(=O)(=O)N1CCN(c2ccccc2)CC1)c1ccc(Br)cc1,-0.7,-4.5,0.2,-0.4,-2.6
c1ccc2c(c1)nc(N1CCCCCC1)c1ccccc12,12.3,6.4,1.9,-0.2,15.1
O=C(CSc1nnc(-c2ccccc2)c(-c2ccccc2)n1)NC1CCCCC1,-1.1,-6.9,6.3,0.0,-20.9
Cc1cc(C)c2nc(-c3cccc(Cl)c3)c(C)c(C(=O)N3CCOCC3)c2c1,3.4,32.7*,0.1,0.2,9.5
SMILES,D1 potentiator,TRHR enhancer,D1 agonist,TRHR agonist,D1 antagonist
COc1ccccc1N1CCN(C(=O)CSc2nnnn2C2CC2)CC1,-3.2,-9.9,1.7,-0.4,-12.8
CCc1nc(SCC#N)c(C#N)cc1C,-5.1,-0.8,-0.4,0.0,-34.4*
NC(=O)c1nc(Nc2ccccc2)sc1NC(=O)c1ccccc1Br,-3.4,5.5,12.6,1.6,0.0
COc1cc(/C=C(\C#N)C(=O)c2ccc(O)c(O)c2)cc(I)c1O,-5.5,2.1,37.8*,-1.6,0.7
Cc1ccc(C(=O)NC(=S)N(C)C2CCCCC2)cc1,8.7,-0.8,-0.3,-0.3,-41.1*
O=C(NN1C(=O)C2C3C=CC(C4CC34)C2C1=O)c1ccc(Br)cc1 (stereo not drawn),-3.6,-5.8,1.0,0.2,-13.8
COc1cccc(NC(=O)c2cccc3c(=O)c4c([nH]c23)CCCC4)c1,0.9,2.8,-0.1,0.1,6.2
CCn1c(=O)c2ccccc2n(Cc2cccc(C)c2)c1=O,-7.1,-1.2,-1.2,-0.3,-31.7*
CN1CCN(S(=O)(=O)c2ccc(NC(=O)Nc3cccc(Cl)c3)cc2)CC1,-9.4,-1.8,10.8,3.1,-47.5*
COc1cc(OC)c2c(OC)cccc2n1,-3.6,-10.4,0.1,0.2,-82.3*
Cc1cc(C)c2nc3sc(C(=O)N4CCOCC4)c(N)c3cc2c1,4.8,2.3,38.5*,19.0,-0.5
O=C(Nc1ccc(Oc2cccnc2)cc1)C1CCN(Cc2ccccc2)CC1,-5.5,2.1,24.8,2.4,-2.3
CN1CC=C2C(C#N)=C(N)C(C#N)(C#N)C(CCc3ccccc3)C2C1 (stereo not drawn),-8.8,22.2,8.1,4.6,-61.8*
CCOc1ccc(-c2cc3c(=O)n(CC(=O)NCc4ccc(Cl)cc4)ccn3n2)cc1,0.7,-4.3,-0.5,1.0,0.2
O=C(Nc1ccc(Cl)cn1)c1cccc(S(=O)(=O)N2CCCCC2)c1,.,10.6,31.3*,-1.6,6.7
CSc1ccc(CCNC(=O)c2csc3c2CCCCC3)cc1,-1.4,-2.4,11.6,0.6,-37.9*
CC(C)(C)OC(=O)N1CCC(c2c(C(=O)N3CCN(C4CCCCC4)CC3)cnn2-c2cccc(Cl)c2)CC1,1.4,20.9,-0.5,6.7,-7.4
C/C(=C/CCC(C)[C@H]1CC[C@@]2(C)C3=C(CC[C@]12C)[C@@]1(C)CCC(=O)C(C)(C)[C@@H]1CC3)C(=O)O (stereo partly drawn),-6.5,18.4,9.1,0.2,-33.9*
COc1cc(OC)c(-c2c3cc(O)c(=O)cc-3oc3cc(O)c(O)cc23)cc1OC,31.9*,151.8*,626.0*,266.0*,71.3
CCN1/C(=C\C=C(C(C)=O)C(C)=O)Sc2ccccc21,-3.9,-4.1,80.2*,12.0,12.4
CCCc1cc(N2CCN(c3ccccc3)CC2)n2cnnc2n1,-1.8,-2.9,2.8,-1.9,3.5
COc1cc(OC)c(NC(=O)CCn2cnc3onc(-c4ccc(F)cc4)c3c2=O)cc1Cl,-5.3,28.5,7.9,1.2,-19.9
Nc1nc(CN2CCN(Cc3ccccc3)CC2)nc(Nc2ccccc2)n1,0.1,6.7,2.4,0.1,-37.7*
CC(=O)N1CC(C)Sc2ccc(S(=O)(=O)NCCc3ccc(C)cc3)cc21 (stereo not drawn),-2.7,-1.4,31.2*,-0.1,-2.0
